The text below walks through data of paper PMC12820563, “FoxP3 forms a head-to-head dimer in vivo and stabilizes its multimerization on adjacent microsatellites”.

The full ranking holds about 16,000 sequences; the median of “rpm ratio (pull-down/input)” is about 0.5, and the highest 2% start at about 5.5. The sample holds the highest values, similar sequences and a random draw of the others, so the mix is not that of the screen.

The target of this assay is T1, MBP-FoxP3dN (Mus musculus, UniProt Q99JB6 188-423).
T1 sequence: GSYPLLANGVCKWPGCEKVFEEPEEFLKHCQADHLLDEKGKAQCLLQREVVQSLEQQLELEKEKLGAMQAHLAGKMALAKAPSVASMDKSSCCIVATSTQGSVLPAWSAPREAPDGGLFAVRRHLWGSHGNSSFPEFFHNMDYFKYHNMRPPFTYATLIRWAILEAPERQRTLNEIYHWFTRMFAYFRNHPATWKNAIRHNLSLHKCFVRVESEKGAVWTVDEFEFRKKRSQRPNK
Kind of assay: PD-seq (MBP pull-down with sequencing); 20 mM Tris-HCl pH 7.5, 100 mM NaCl, 1.5 mM MgCl2, 0.4 uM protein, 0.1 uM dsDNA library, 30 min, room temperature, amylose pull-down; high values mean tight binding. The settings on record: protein: recombinant; tags: His6-MBP; chain copies: 2; dsDNA, one strand shown. Put shortly:
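Binding is the reads-per-million enrichment of pull-down relative to input, pooled across replicates. For this, 0.4 µM His6-MBP-tagged mouse FoxP3 or FoxP1 fragment lacking the N-terminus, made in E. coli, was incubated with 0.1 µM Klenow-filled double-stranded degenerate DNA library for 30 min at room temperature in Tris pH 7.5 buffer with NaCl and MgCl2. Complexes bound to amylose resin were washed three times before proteinase K released the DNA for PCR barcoding and Illumina sequencing.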
Turning to “GATGATTGTTCTCCCAGCTGATGAATTAATCTTGTCGAGTAAACAAATTTTCCTAATCTTTCTGTTCAAGCGCCATCTAC”, the binding signal is 0.322 RPM ratio (pull-down/input).
For the sequence “GATGATTGTTCTCCCAGCTGATGAATTCTATGTGTCGAGTAAACAAATTTTCCTAATCTTTCTGTTCAAGCGCCATCTAC”, the binding signal was 1.96 RPM ratio (pull-down/input).
The same measure for “GATGATTGTTCTCCCAGCTGATGAATTTGGCTGTTCGAGTAAACAAATTTTCCTAATCTTTCTGTTCAAGCGCCATCTAC”: 1.17 RPM ratio (pull-down/input).
The same measure for “GATGATTGTTCTCCCAGCTGATGAATTGGGTGTTTCGAGTAAACAAATTTTCCTAATCTTTCTGTTCAAGCGCCATCTAC”: 1.38 RPM ratio (pull-down/input); for “GATGATTGTTCTCCCAGCTGATGAATTCCTCCGTTCGAGTAAACAAATTTTCCTAATCTTTCTGTTCAAGCGCCATCTAC”: 0.255 RPM ratio (pull-down/input).
In the case of “GATGATTGTTCTCCCAGCTGATGAATTACGTGCCTCGAGTAAACAAATTTTCCTAATCTTTCTGTTCAAGCGCCATCTAC”, the binding signal was 0.855 RPM ratio (pull-down/input).
On to “GATGATTGTTCTCCCAGCTGATGAATTGAGCCCCTCGAGTAAACAAATTTTCCTAATCTTTCTGTTCAAGCGCCATCTAC”, for which the binding signal was 0.983 RPM ratio (pull-down/input).
On to “GATGATTGTTCTCCCAGCTGATGAATTATATGCGTCGAGTAAACAAATTTTCCTAATCTTTCTGTTCAAGCGCCATCTAC”, for which the binding signal is 1.07 RPM ratio (pull-down/input).
The same measure for “GATGATTGTTCTCCCAGCTGATGAATTCTCTGCCTCGAGTAAACAAATTTTCCTAATCTTTCTGTTCAAGCGCCATCTAC”: 0.284 RPM ratio (pull-down/input); for “GATGATTGTTCTCCCAGCTGATGAATTGATCTTGTCGAGTAAACAAATTTTCCTAATCTTTCTGTTCAAGCGCCATCTAC”: 0.293 RPM ratio (pull-down/input); for “GATGATTGTTCTCCCAGCTGATGAATTCACGCTTTCGAGTAAACAAATTTTCCTAATCTTTCTGTTCAAGCGCCATCTAC”: 1.11 RPM ratio (pull-down/input).
In the case of “GATGATTGTTCTCCCAGCTGATGAATTATTCCATTCGAGTAAACAAATTTTCCTAATCTTTCTGTTCAAGCGCCATCTAC” it was 0.434 RPM ratio (pull-down/input).
As to “GATGATTGTTCTCCCAGCTGATGAATTCCGCATGTCGAGTAAACAAATTTTCCTAATCTTTCTGTTCAAGCGCCATCTAC”, the binding signal was 5.82 RPM ratio (pull-down/input).
Turning to “GATGATTGTTCTCCCAGCTGATGAATTTGAGCACTCGAGTAAACAAATTTTCCTAATCTTTCTGTTCAAGCGCCATCTAC”, the binding signal is 0.481 RPM ratio (pull-down/input).
The same measure for “GATGATTGTTCTCCCAGCTGATGAATTGTTACGATCGAGTAAACAAATTTTCCTAATCTTTCTGTTCAAGCGCCATCTAC”: 0.792 RPM ratio (pull-down/input); for “GATGATTGTTCTCCCAGCTGATGAATTTGTTTAGTCGAGTAAACAAATTTTCCTAATCTTTCTGTTCAAGCGCCATCTAC”: 7.22 RPM ratio (pull-down/input).
With “GATGATTGTTCTCCCAGCTGATGAATTGAATAGATCGAGTAAACAAATTTTCCTAATCTTTCTGTTCAAGCGCCATCTAC”, the binding signal was 0.257 RPM ratio (pull-down/input).
With “GATGATTGTTCTCCCAGCTGATGAATTTTGGCATTCGAGTAAACAAATTTTCCTAATCTTTCTGTTCAAGCGCCATCTAC”, the binding signal is 5.56 RPM ratio (pull-down/input).
The same measure for “GATGATTGTTCTCCCAGCTGATGAATTGCCGCATTCGAGTAAACAAATTTTCCTAATCTTTCTGTTCAAGCGCCATCTAC”: 7.28 RPM ratio (pull-down/input); for “GATGATTGTTCTCCCAGCTGATGAATTCAACTGATCGAGTAAACAAATTTTCCTAATCTTTCTGTTCAAGCGCCATCTAC”: 0.332 RPM ratio (pull-down/input).
In the case of “GATGATTGTTCTCCCAGCTGATGAATTTATGAATTCGAGTAAACAAATTTTCCTAATCTTTCTGTTCAAGCGCCATCTAC” it was 0.946 RPM ratio (pull-down/input).
The same measure for “GATGATTGTTCTCCCAGCTGATGAATTGAGTATATCGAGTAAACAAATTTTCCTAATCTTTCTGTTCAAGCGCCATCTAC”: 1.7 RPM ratio (pull-down/input); for “GATGATTGTTCTCCCAGCTGATGAATTCCTCGTATCGAGTAAACAAATTTTCCTAATCTTTCTGTTCAAGCGCCATCTAC”: 0.403 RPM ratio (pull-down/input); for “GATGATTGTTCTCCCAGCTGATGAATTTCCGTGCTCGAGTAAACAAATTTTCCTAATCTTTCTGTTCAAGCGCCATCTAC”: 0.332 RPM ratio (pull-down/input).
As to “GATGATTGTTCTCCCAGCTGATGAATTTCCTGTGTCGAGTAAACAAATTTTCCTAATCTTTCTGTTCAAGCGCCATCTAC”, the binding signal was 0.352 RPM ratio (pull-down/input).
Take “GATGATTGTTCTCCCAGCTGATGAATTACGTTGCTCGAGTAAACAAATTTTCCTAATCTTTCTGTTCAAGCGCCATCTAC”: the binding signal is 1.14 RPM ratio (pull-down/input).
As for “GATGATTGTTCTCCCAGCTGATGAATTAGTTTGCTCGAGTAAACAAATTTTCCTAATCTTTCTGTTCAAGCGCCATCTAC”, the binding signal was 5.59 RPM ratio (pull-down/input).
In the case of “GATGATTGTTCTCCCAGCTGATGAATTTGTGTTTTCGAGTAAACAAATTTTCCTAATCTTTCTGTTCAAGCGCCATCTAC”, the binding signal is 5.24 RPM ratio (pull-down/input).
The same measure for “GATGATTGTTCTCCCAGCTGATGAATTTTGTGTTTCGAGTAAACAAATTTTCCTAATCTTTCTGTTCAAGCGCCATCTAC”: 5.3 RPM ratio (pull-down/input); for “GATGATTGTTCTCCCAGCTGATGAATTGTTGCATTCGAGTAAACAAATTTTCCTAATCTTTCTGTTCAAGCGCCATCTAC”: 7.63 RPM ratio (pull-down/input).
Turning to “GATGATTGTTCTCCCAGCTGATGAATTACTGAGCTCGAGTAAACAAATTTTCCTAATCTTTCTGTTCAAGCGCCATCTAC”, the binding signal was 0.258 RPM ratio (pull-down/input).
The same measure for “GATGATTGTTCTCCCAGCTGATGAATTAAGGGCCTCGAGTAAACAAATTTTCCTAATCTTTCTGTTCAAGCGCCATCTAC”: 0.451 RPM ratio (pull-down/input).
